Experimental data as given in PubChem BioAssay (NCI).
About 79,000 compounds went through this panel and 15% of them were active in at least one assay; those are over-represented in the sample as a whole. Active and inactive are the calls of the source. Rule as the data show it: active = growth inhibition above about 70%; inactive = the rest.

Experiment: NCI Yeast Anticancer Drug Screen. Data for the rad50EPP+ strain (AID 151);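 also: 0% = growth of vehicle-treated control cultures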
Conditions: S. cerevisiae rad50 mutant strain, active compounds read high
Protocol: Growth inhibition of yeast strains with defined genetic alterations is measured as a screen for potential anti-cancer activity. Selected strains with alterations in DNA damage repair or cell cycle control were exposed to compounds and growth inhibition was measured relative to vehicle treated controls. The strain used in this assay is rad50EPP+

For `Nc1nc2c(c(=O)[nH]1)NC(CCNc1ccc(C(=O)O)cc1)CN2` (stereo not given), the growth inhibition (at 1.2 µM) was -3% (inactive), the growth inhibition (at 3.7 µM) was -4% (inactive) and the growth inhibition (at 11.0 µM) was -3% (inactive). For the same compound, the growth inhibition (at 33.0 µM) was -2% (inactive) and the growth inhibition (at 100.0 µM) was -5% (inactive).
In the case of `NC(=O)N1c2ccccc2C=Cc2ccccc21`, the growth inhibition (at 1.2 µM) is reported as -49% (inactive), the growth inhibition (at 3.7 µM) is reported as -73% (inactive) and the growth inhibition (at 11.0 µM) is reported as -63% (inactive). For the same compound, the growth inhibition (at 33.0 µM) was -91% (inactive) and the growth inhibition (at 100.0 µM) was -65% (inactive).
For `CCn1ncc(N=O)c1N`, the growth inhibition (at 1.2 µM) was 0% (inactive), the growth inhibition (at 3.7 µM) was -4% (inactive) and the growth inhibition (at 11.0 µM) was 3% (inactive). The growth inhibition (at 33.0 µM) was 28% (inactive) and the growth inhibition (at 100.0 µM) was 71% (active).
For `CC(=O)C1(O)Cc2c(O)c3c(c(O)c2C(OC2CC(N)C(O)C(C)O2)C1)C(=O)c1ccccc1C3=O` (stereo not given), the growth inhibition (at 1.2 µM) was 55% (inactive), the growth inhibition (at 3.7 µM) was 92% (active) and the growth inhibition (at 11.0 µM) was 97% (active). The growth inhibition (at 33.0 µM) was 98% (active) and the growth inhibition (at 100.0 µM) was 98% (active).
With `Cc1c(-c2ccccc2)[nH]c2ccccc12` the growth inhibition (at 1.2 µM) was -2% (inactive), the growth inhibition (at 3.7 µM) was 20% (inactive) and the growth inhibition (at 11.0 µM) was 16% (inactive). For the same compound, the growth inhibition (at 33.0 µM) was 52% (inactive) and the growth inhibition (at 100.0 µM) was 98% (active).
With `CC(=O)Oc1ccc(N2C(=O)C3c4[nH]c5ccccc5c4C4CCC(C(C)(C)C)CC4C3C2=O)cc1` (stereo not given) the growth inhibition (at 1.2 µM) was -23% (inactive), the growth inhibition (at 3.7 µM) was -26% (inactive) and the growth inhibition (at 11.0 µM) was -26% (inactive). For the same compound, the growth inhibition (at 33.0 µM) was -6% (inactive) and the growth inhibition (at 100.0 µM) was 6% (inactive).
For `O=C(/C=N/O)Nc1cc(Cl)c(Cl)cc1Cl`, the growth inhibition (at 1.2 µM) was -17% (inactive), the growth inhibition (at 3.7 µM) was 3% (inactive) and the growth inhibition (at 11.0 µM) was 6% (inactive). For the same compound, the growth inhibition (at 33.0 µM) was 51% (inactive) and the growth inhibition (at 100.0 µM) was 83% (active).
For `Cc1ccc(S(=O)(=O)N/N=C/C2(c3ccccc3)c3ccccc3-c3ccccc32)cc1`, the growth inhibition (at 1.2 µM) was 11% (inactive), the growth inhibition (at 3.7 µM) was 2% (inactive) and the growth inhibition (at 11.0 µM) was 17% (inactive). The growth inhibition (at 33.0 µM) was -8% (inactive) and the growth inhibition (at 100.0 µM) was -37% (inactive).
